Only a sample is shown.
aSyn 5UTR act = Activators via SNCA 5'UTR binding, MLPCN; alpha-synuclein 5'UTR reporter, activators screen; activity score, % (tested at 7.5 µM), hits read low; 300,000 compounds, 7.1% hits; in the data active means activity score below about -60%
* = called active by the depositor.

SMILES	aSyn 5UTR act
CCOC(=O)Cc1csc(NC(=O)/C=C/c2ccc(Cl)cc2)n1	-64.3*
CCN(CC)c1ccc(C2=NNC(=O)CC2C)cc1[N+](=O)[O-] (stereo not drawn)	98.5
O=c1c2c(nc3cc(-c4ccccc4Cl)[nH]n13)CCS2	-148.6*
O=C(Cc1ccc(Br)cc1)N1CCc2ccccc2C1	-145.0*
CC(=O)N(/N=C1/C(=O)Nc2ccccc21)c1ccccc1	-114.2*
COc1nc(C)nc2c1sc1nc3c(cc12)COC(C)(C)C3	-145.0*
Cc1ccc(NC(=O)c2cc(=O)c3ccccc3o2)cc1	-189.6*
O=C(Nc1ccc(Br)cc1)c1ccc2c(c1)OCO2	-173.9*
S=C(Nc1ccc(Br)cc1)NC1CCCC1	-123.6*
CSc1nc(-c2ccccc2)cn1-c1ccc(NC(C)=O)cc1	-105.6*
O=c1sc2ccccc2n1COc1ccc(Cl)cc1	-89.6*
Cc1nc(NC(=O)c2ccccc2)sc1-c1csc(Nc2ccc(F)cc2)n1	-93.9*
COc1cccc(C(=O)Nc2nnc(C3CCCO3)s2)c1 (stereo not drawn)	-98.8*
Cn1cc(/C=N\NC(=O)c2cccs2)c2ccccc21	-280.2*
COc1ccc(C(CC(=O)Nc2nccs2)n2cccc2)cc1 (stereo not drawn)	-168.5*
C/C(=N\NC(=O)c1nn(C)c(C)c1Br)c1cccc(NC(=O)c2ccoc2C)c1	-71.3*
O=C(N/N=C/c1ccc(Br)s1)c1ccccn1	-95.7*
Cc1ccccc1NC(=O)c1cnn(-c2ccccc2)c1C	-164.3*
CC(=O)c1ccc(NC(=O)/C(Cl)=C/c2ccccc2)cc1	-174.7*
COc1cccc(/C=N/NC(=O)c2cc3cc([N+](=O)[O-])ccc3s2)c1O	107.0
O=C(CCc1nnc(CCCc2ccccc2)o1)N1CCCCCC1	-149.1*
Cc1ccc(/C=N/n2cnc3sc(-c4ccccc4)cc3c2=O)o1	-109.5*
Cc1ccc2oc(=O)c(/C=C(\O)c3ccccc3)nc2c1	-79.2*
S=c1[nH]nc(-c2ccncc2)n1/N=C/C(Cl)=C\c1ccccc1	-220.7*
Oc1oc(-c2ccccc2)nc1C=NCc1ccccc1	-133.0*
SMILES	aSyn 5UTR act
O=C(CSc1nnc(-c2cccc(Cl)c2)o1)Nc1ccc2c(c1)OCCO2	-180.3*
Cn1cccc1C1NC(=O)c2c(sc3c2CCC(C(C)(C)C)C3)N1 (stereo not drawn)	-97.1*
CSc1ccccc1C(=O)Nc1ccc2c(c1)OCCO2	-64.8*
O=C(Nc1ccc(NC(=O)c2cccs2)cc1)c1ccco1	-231.9*
CCN1CCN(c2ccc(NC(=O)c3ccc4c(c3)OCO4)cc2)CC1	-123.4*
O=C(Nc1nnc(C2CC2)s1)C1Cc2ccccc2CN1S(=O)(=O)c1cccs1 (stereo not drawn)	-66.4*
CN(C)C(=O)c1cc(C(=O)c2ccc(F)cc2Cl)c[nH]1	-92.6*
O=C(Nc1nc2c(s1)CN(Cc1ccccc1)CC2)C1CCCC1	-81.8*
COc1ccc(/C(C)=N/Nc2ncc(Cl)cc2Cl)c(O)c1	-92.0*
O=C(CC(=O)c1ccccc1)Nc1ccc2c(c1)OCCO2	-119.3*
CC(=O)N(c1nnc(-c2cccc(C)c2)s1)C1CCCC1	-159.6*
CN(C)CCCN(C(=O)c1cccs1)c1nc2cc3c(cc2s1)OCO3	-158.4*
Cc1ccc(/C=C2\SC(=S)N(CCCC(=O)Nc3ccccc3C(=O)O)C2=O)cc1	67.6
CCCCN(CC)C(=O)c1cc2cc3ccc(Cl)cc3nc2o1	-87.4*
Clc1ccc(-c2nnsc2SCc2ccccc2)cc1	-75.1*
CCOc1ccc2nc(SCC(=O)NC3CC3)sc2c1	-68.0*
O=C(Nc1ccc(Cl)c(Cl)c1)c1ccc2c(c1)OCO2	-133.4*
CN(C)C(=O)c1cc(C(=O)c2ccc(Cl)cc2Cl)c[nH]1	-94.2*
CCCC(=O)Nc1cc(C)c2c(=O)oc3ccccc3c2n1	-73.9*
CCN(CC)CCCN(C(=O)c1cccs1)c1nc(-c2ccc(OC)cc2)cs1	-101.5*
CCCCCCc1ccc(-c2ncc(N)cn2)cc1	-67.7*
CN(C)/C=C/C(=O)c1cnc(-c2ccccc2Cl)s1	-127.5*
CCC(C)c1ccc(NC(=O)Nc2cccnc2)cc1 (stereo not drawn)	-155.3*
COc1ccc(S(=O)(=O)N[C@@H](C)C(=O)OCC(=O)Nc2cc3oc4ccccc4c3cc2OC)cc1	-128.9*
O=C(Nc1ccc2c(c1)COC2=O)c1ccc(Cl)c(Cl)c1	-143.1*
SMILES	aSyn 5UTR act
CSC1=NC(C)(C)C=C(/C=C/c2ccc(Cl)cc2)N1	-95.9*
c1ccc(CN2CCC(Nc3nc(-c4cccs4)nc4ccccc34)CC2)cc1	61.8
CC1CCN(Cc2c(C(=O)N/N=C/c3cc(Cl)ccc3O)nnn2-c2nonc2N)CC1	62.1
N#C/C(=N\Nc1ccc(Cl)cc1)C(=N)N1CCCCCC1	-133.4*
NC(=O)c1ccccc1N/C=C/C(=O)c1ccc(F)cc1	-64.9*
Cn1c(SCc2nc3ccccc3s2)nnc1-c1cccs1	-67.1*
CC1CCc2nc(/C(C#N)=C/c3cccnc3)sc2C1 (stereo not drawn)	-191.7*
Cc1cc(NC(=O)c2ccc([N+](=O)[O-])cc2Cl)no1	-129.5*
S=C(NCc1ccccn1)Nc1ccccc1Cl	-115.3*
COc1cc(C(=O)N2CCN(c3cccc(C)c3C)CC2)cc(OC)c1OC	58.3
Nc1ccc(CCc2nc3ccccc3o2)cc1	-126.0*
CC(C)(C)c1ccc(OCc2ccc(C(=O)N/N=C/c3ccc([N+](=O)[O-])cc3)o2)cc1	-137.7*
COc1ccc(NC(=O)n2ncc3c(C)cccc32)cc1	-88.4*
Cc1ccc(NC2=C(Cl)C(=O)OC2OC(C)C)c(C)c1 (stereo not drawn)	69.2
